PubChem BioAssay AID1903 (Southern Research Specialized Biocontainment Screening …, 2009)
Where “and” joins values, the source holds several entries; their conditions need not be identical. Equal values may be shown once. Hit rate of the full screen: of about 310,000 compounds, about 1,200 (0.39%) were called active. No rule for the calls is given here. Not all results are given here. Entries with a potency or affinity are not part of this list.

Target: Large T antigen (Simian virus 40) (UniProt P03070)
Sequence (P03070 whole entry, looked up): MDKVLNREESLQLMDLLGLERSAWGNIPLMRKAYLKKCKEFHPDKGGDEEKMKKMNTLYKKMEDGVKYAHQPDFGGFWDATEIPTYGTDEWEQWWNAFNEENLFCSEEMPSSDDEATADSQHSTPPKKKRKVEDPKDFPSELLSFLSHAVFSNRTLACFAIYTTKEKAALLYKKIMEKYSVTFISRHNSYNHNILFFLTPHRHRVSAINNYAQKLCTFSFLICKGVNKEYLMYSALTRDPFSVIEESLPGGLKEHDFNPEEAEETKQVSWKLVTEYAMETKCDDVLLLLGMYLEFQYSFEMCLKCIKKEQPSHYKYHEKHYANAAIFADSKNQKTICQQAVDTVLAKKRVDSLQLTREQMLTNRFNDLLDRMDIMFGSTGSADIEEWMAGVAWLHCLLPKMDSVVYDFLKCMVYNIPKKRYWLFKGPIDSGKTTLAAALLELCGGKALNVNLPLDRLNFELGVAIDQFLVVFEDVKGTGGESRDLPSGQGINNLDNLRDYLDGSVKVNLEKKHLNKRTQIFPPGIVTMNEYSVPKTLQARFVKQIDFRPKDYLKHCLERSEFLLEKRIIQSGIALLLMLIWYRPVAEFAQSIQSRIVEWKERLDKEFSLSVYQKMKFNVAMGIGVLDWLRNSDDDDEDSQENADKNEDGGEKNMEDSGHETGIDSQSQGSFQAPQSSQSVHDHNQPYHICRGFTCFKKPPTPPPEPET
Test: TAg ATPase/helicase activity blockers – biochemical (AID 1903)
Details: SV40 large T antigen ATPase/helicase inhibition assay; at 20 µM; stronger effect = higher value

inhibition, inactive:
Cc1c(C(=O)Nc2ccccc2F)sc2ncn(CC(=O)N3CCCCC3)c(=O)c12 7.79%
Brc1cccc(/C=N/Nc2nc(N3CCCCC3)nc(N3CCCCC3)n2)c1 3.51%
CCOC(=O)c1ccccc1NC(=S)N1CCN(C2CCCCC2)CC1 7.91%
Cc1ccc2cccc(Oc3ncnc4scc(-c5ccc(Cl)cc5)c34)c2n1 25.5%
O=S(=O)(NCc1ccccn1)c1ccccn1 9.8%
CCn1cc(C(=O)N2CCN(c3ccccc3)CC2)c(=O)c2cc(S(=O)(=O)N3CCOCC3)ccc21 4.92%
CCOc1ccc(Br)cc1S(=O)(=O)Nc1cccnc1 11.2%
O=C(NCCc1ccccn1)C1CC(=O)N(Cc2ccccc2Cl)C1 (centres undefined) 15.4%
Brc1ccccc1-n1nnc(-c2cccnc2)n1 12.4%
CCCCN(C(=N)N1CCCCC1)c1nc(C)c([N+](=O)[O-])c(=O)[nH]1 9.69%
Nc1cc(=O)[nH]c(SCC(=O)NNC(=O)Cc2ccccc2)n1 10.8%
O=c1[nH]c(NC2CCCCC2)c([N+](=O)[O-])c(=O)[nH]1 4.57%
S=C1Cc2ccccc2C(c2ccc(Cl)cc2)N1 (centres undefined) 2.33%
Cc1ccc(NC(=O)CSc2nnc(C)c(=O)n2N)cc1 14.2%
Cc1ccc(NC(=O)CSc2nnc(-c3cnccn3)n2C)cc1C 29.7%
CCc1ccc(NC(=O)CSc2nnc(-c3cnccn3)n2C)cc1 14.9%
CCn1c(SCC(=O)Nc2ccc(NC(C)=O)cc2)nnc1C1CC1 12.8%
CCn1nnnc1SCC(=O)Nc1ccc(N(C)C)cc1 37.7%
CCn1c(SCC(=O)Nc2ccc(F)cc2)nnc1C1CC1 3.39%
CCCCn1nnnc1SCC(=O)Nc1ccc(C)cc1 -2.62%
CC(=O)Nc1ccc(NC(=O)CSc2nnc(C)c(=O)n2N)cc1 12.1%
O=C(CSc1ccc(-c2cccc([N+](=O)[O-])c2)nn1)NCc1ccccc1 11.8%
CCCc1cc(=O)oc2cc(OC3CCCCC3=O)ccc12 (centres undefined) 18.5%
O=C(O)COc1ccc2c(c1)OCCO2 -3.88%
CCOC(=O)c1sc2nc(CC(=O)OC)nc(NCCN(CC)CC)c2c1C 28.4%
Cc1cccc(NC(=O)CSc2nnc(-c3ccco3)c(-c3ccco3)n2)c1 35%
COc1ccc(NC(=O)CSc2nnc(-c3ccco3)c(-c3ccco3)n2)cc1OC 26.9%
COC(=O)/C=C1/C(=O)N/C(=N\c2nc(C)cc(C)n2)N1c1ccc(OC)cc1 3.13%
O=C(N/N=C/c1cccnc1)c1cccc(S(=O)(=O)N2CCCC2)c1 17.7%
CC(=O)Nc1ccc(/C=N/NC(=O)c2cccc(S(=O)(=O)N3CCOCC3)c2)cc1 8.56%
CCOc1cc(/C=N/NC(=O)c2cccc(S(=O)(=O)N3CCCC3)c2)ccc1OCC(=O)N(C)C 0.99%
O=C(N/N=C/c1ccccn1)c1cccc(S(=O)(=O)N2CCCC2)c1 9.14%
COc1cc(/C=N/NC(=O)c2cccc(S(=O)(=O)N3CCCCC3)c2)cc(Br)c1O 10.6%
COc1cc(/C=N/NC(=O)c2cccc(S(=O)(=O)N3CCCC3)c2)cc(OC)c1O 37.9%
C/C(CC(=O)NC1CCCCCC1)=N\NC(=O)c1cnccn1 0.37%
COC(CNC(=O)C(=O)Nc1cc2c3c(c1)CCN3C(=O)CC2)OC 6.3%
COc1ccc(Cn2c(=O)[nH]c3cc(C(=O)NC4CCN(Cc5ccccc5)CC4)ccc32)cc1 1.67%
COc1ccc(C(CNC(=O)COc2ccc(F)cc2Br)N2CCCC2)cc1 (centres undefined) 5.54%
O=c1nc2n(c3cccc(Cl)c13)CCCCC2 5.2%
Cn1c(=O)n(CC(N)=O)c(=O)c2c1nc1n2CCCN1Cc1ccccc1 5.61%
CC(C)(C)C(=O)NC(=S)Nc1ccccc1F 0.75%
CC1=NN(c2ccccc2)C(=O)/C1=C\C=C\c1ccccc1 19.4%
CC1=NN(c2ccc(Cl)c(C(=O)O)c2)C(=O)C1 27.9%
CCOC(=O)c1ccc(N2N=C(C)/C(=C/C=C/c3ccco3)C2=O)cc1 21%
CC1=NN(c2ccc(C(=O)OC(C)C)cc2)C(=O)/C1=C\C=C\c1ccco1 12.7%
O=C(/C=C/c1ccco1)Nc1cc(Cl)ccc1C(=O)O 21.9%
CC1=NN(c2ccccc2)C(=O)/C1=C/C=C/c1ccccc1 9.74%
COC(=O)c1cc(NC(=O)Cn2c(=O)cnc3ccccc32)cc(C(=O)OC)c1 24%
CCCCc1c(O)nc(SCC(=O)NC(C)(C)C)n(-c2ccccc2C)c1=O 0.223%
Cc1ccc(NC(=O)c2oc3ccccc3c2NC(=O)C2CC2)cc1 12.7%
Cc1cc(NC(=O)/C=C\C(=O)O)c([N+](=O)[O-])cc1C 9.88%
CCCn1c(N)c(C(=O)CSc2n[nH]c(-c3ccc(C)cc3)n2)c(=O)[nH]c1=O 8.37%
CC(C)C[C@H]1CN=C(Nc2ccccc2)N1CCCC1CCCC1 16.4%
Oc1ccc(/C=N\Nc2nncc(-c3ccccc3)n2)cc1 28.1%
O=c1[nH]c(=O)c2nnc(N/N=C/c3ccccc3F)nc2[nH]1 11.5%
CC(C)C(NS(=O)(=O)c1cccc2nsnc12)C(=O)Nc1nc2ccc(Cl)cc2s1 (centres undefined) 1.74%
COc1ccc(S(=O)(=O)Nc2c(C(=O)O)[nH]c3ccccc23)cc1 11.7%
COc1ccc(N2C(=O)NC(=O)C2=O)cc1 1.84%
Nc1nc(Nc2ccccc2Cl)cc(=O)[nH]1 10.8%
COCn1c(-c2ccc(OC)c(OC)c2)nc2ccccc21 3.62%
O=C1CS/C(=N\N=C\c2ccco2)N1c1ccccc1 31.1%
COc1ccc2cc(S(=O)(=O)n3cnc(C)c3)ccc2c1 3.48%
CCN(CC)c1ccc(/C=N/NC(=O)CN2CCCc3ccccc32)cc1 13.9%
CNC(=S)N1CCN(c2cccc(OC)c2)CC1 -1.1%
COc1ccc(N2CCN(C(=S)Nc3ccccc3)CC2)cc1 17.3%
CCN1CCN(C(=O)NC2CC(=O)N(c3ccc(OC)cc3)C2)CC1 (centres undefined) 24.6%
COc1ccc(N2CC(NC(=O)N3CCN(c4ccccc4)CC3)CC2=O)cc1 (centres undefined) 21.7%
CCC(Sc1nc(N)c(NC(=O)c2ccc(OC)cc2)c(=O)[nH]1)C(=O)O (centres undefined) 7.11%
Cc1cc(NC(=O)CSc2nc(N)c(NC(=O)c3ccc(F)c(F)c3)c(=O)[nH]2)no1 5.69%
N#CC(C#N)=C1c2cc(S(N)(=O)=O)ccc2-c2ccc(S(N)(=O)=O)cc21 3.73%
N=C1/C(=C\c2ccc(OCc3ccccc3)cc2)C(=O)N=C2SC(N3CCCC3)=NN12 10.7%
O=c1[nH]c(CSc2nnc(-c3ccccc3)n2-c2ccccc2)nc2ccccc12 3.3%
COc1cccc(C(=O)NCC(=O)N2CCC3(CC2)NCCc2[nH]cnc23)c1OC 28.6%
O=C(CSc1nc(-c2ccco2)cc(C(F)(F)F)n1)Nc1ccccc1C(F)(F)F 13.3%
O=C(O)C1CC(=O)N(c2ccc(OCc3c(F)cccc3Cl)cc2)C1 (centres undefined) 1.79%
Cc1ccc(-c2oc3ncnc(N)c3c2-c2ccc(C)cc2)cc1 5.86%
COc1ccc(-c2oc3ncnc(N)c3c2-c2ccccc2)cc1 5.94%
Cc1cc(NC(=O)CSc2nc3ccccc3n2CC(=O)N2CCC(C)CC2)no1 -5.11%
NC1=NC(=O)C2(COC(c3ccncc3)OC2)S1 (centres undefined) 3.62%
CC(C)CSc1nc2ccccc2n1CC(=O)O 9.25%
CC(=O)N1C(=O)N(C(C)=O)C2C1N(C(C)=O)C(=O)N2C(C)=O (centres undefined) 5.35%
O=C1CCCN=C(Nc2ccc(F)c(Cl)c2)S1 9.56%
CN1C(=O)/C(=C\C=C2/CCCN2C)N(C)C1=S 17.1%
CN1CCN(/C=C2\SC(=S)NC2=O)CC1 5.4%
COc1ccc(-c2cc(C(=O)Nc3cccc(Cl)c3)no2)cc1 7.5%
O=C(COc1ccc(F)cc1)Nc1cc(S(=O)(=O)N2CCCCC2)ccc1N1CCCCC1 16%
CCc1ccccc1N1CSC2=C(C#N)C(c3ccccc3F)CC(=O)N2C1 (centres undefined) 54.3% and 27%
N#CC1=C2SCN(c3ccc(F)cc3)CN2C(=O)CC1c1cccc(F)c1 (centres undefined) 35.6%
N#CC1=C2SCN(Cc3ccco3)CN2C(=O)CC1c1ccccc1F (centres undefined) 21.6%
N#CC1=C2SCN(Cc3ccccc3)CN2C(=O)CC1c1ccccc1F (centres undefined) 35.3%
N#CC1=C2SCN(c3ccccc3)CN2C(=O)CC1c1c(Cl)cccc1Cl (centres undefined) 33.9%
N#CC1=C2SCN(Cc3ccco3)CN2C(=O)CC1c1cccc2ccccc12 (centres undefined) 24.4%
COc1ccccc1Nc1nc(NCCO)nc(N)c1[N+](=O)[O-] 7.82%
COc1ccc(-c2cc(-c3n[nH]c(=S)n3-c3ccccc3OC)[nH]n2)cc1 32.3%
